Laboratory results taken from PubChem BioAssay AID1159506 (National Center for Advancing Translational Sciences (NCATS), 2015).
Over roughly 59,000 sequences, the read-out has its median near -0.00055; the lowest 2% begin near -2. The sample as a whole holds a higher share of the lowest values than the screen did.

Assay: Identification of proteins required for the processing of the EWS-FLI1 nascent transcript;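 further: robust z of luciferase light less the median z of siRNAs with the same seed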
Settings: TC32 Ewing sarcoma NR0B1-luc vs CMV-luc (EWS-FLI1 target promoter against control promoter), 48 h; screened at 20 nM (by protocol)
In short: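 Three siRNAs per gene, each in a separate well at 20 nM, were transfected into TC32 cells bearing either reporter construct. Luminescence was measured two days on, and per-gene comparison relied on seed-corrected Z values.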
UUGCCUAUCAGUAGCAGUU against RAB3D gave a seed-corrected z-score of -2.07. UAAUAUCCGGUAAGAAUCC against DDB2 showed a seed-corrected z-score of -0.365. In the case of UAGUAGCAUAGUUCAGUGG against OR51T1, the seed-corrected z-score is reported as 0.179. Sequence UACAGCAUAAUCUCAUUUG against BPY2 has a seed-corrected z-score of 0.91. With UUUGGUGAUUUCAUAAUCC against PCDH18 the seed-corrected z-score was -0.027. UUCUUAUCAAGAAUAGUCC against PTER showed a seed-corrected z-score of -0.285. UAAUAUAUUGUCCAUUUAC against OSTC showed a seed-corrected z-score of 0.401. In the case of UAGGUGUGCAUCAUAGUAA against C11orf94, the seed-corrected z-score is reported as -0.539. In the case of UUUGAUAGAGGUGCGGACG against OR6F1, the seed-corrected z-score is reported as -0.169. Sequence UAUAUUGCUCGGUCAAGUC against RBM4 has a seed-corrected z-score of -0.89. UGAACUGCCUGGUCUGUCG against PDE6G gave a seed-corrected z-score of -0.214. In the case of UUGGUUGGAACUACUUACG against STARD9, the seed-corrected z-score is reported as -3.22. UAUCUCCACAUACCCGUUC against INHBA showed a seed-corrected z-score of -0.368. UUCCGAGUUGCAGAGGUCU against SLURP1 gave a seed-corrected z-score of -0.177. Work on UCUGGAAUUUGACUGCUCG against RPL24 yielded a seed-corrected z-score of -0.838. With UAGGUUGUGAAUGUGGUCG against FBXL8 the seed-corrected z-score was -3.1. Sequence UCCCGAAUAACCAUUGAGC against RFX3 has a seed-corrected z-score of -0.206. For UUCAGGGCGAGGUAAUCCU against HLA-G, the seed-corrected z-score was -0.165. With GUCAGGUAGAAGACCACAC against MRGPRG the seed-corrected z-score was -2.24. In the case of UAUAGGCCUUCUACAUUGC against ROM1, the seed-corrected z-score is reported as 1.12. With AAAGUUGAACUCCUGAUGG against MYT1L-AS1 the seed-corrected z-score was 0.298. Sequence AAUGUUGACACGUCUCCUG against TOB1 has a seed-corrected z-score of 0.235. For UGGUUGUUAAAGGUCAUGG against HIPK2, the seed-corrected z-score was -2.07. Sequence UAACUUGUUUGUUUACAAC against RPL21P62 has a seed-corrected z-score of -3.04. Work on UGUCUUCGAUGUUUCAUCG against DOK6 yielded a seed-corrected z-score of -2.6. Sequence UCAGGAGCAAAGCUUCUUC against VNN3 has a seed-corrected z-score of 0.325. For AUGGUUGCGGUAGAAGACG against PHYHIP, the seed-corrected z-score was 0.484. UCUCUUGCUUGGAGGAAGC against ZNF174 gave a seed-corrected z-score of 0.443. With AAGUUACCCACGUAGAUGC against SRSF1 the seed-corrected z-score was -1.35. UUUGAUGCCGUCAUCAUCC against TMEM106C showed a seed-corrected z-score of 0.22. Sequence UCCAGUUCCAGAACUAUCU against HES2 has a seed-corrected z-score of 0.537. For AUUGUUGUCCAUAAUAGGC against IKZF2, the seed-corrected z-score was -0.0322. UUCCUUGACAAGCAUAACC against CARNMT1 showed a seed-corrected z-score of -0.155. UUCUGGUCGAGAGCAUCUG against MAGEB16 showed a seed-corrected z-score of -2.42. For UCAUAGUCCAGGGUAAGGC against LRP4, the seed-corrected z-score was -1.11. With UUAGCGGACGGAGGAAUUG against IDH3G the seed-corrected z-score was 0.0869. With UUAGCUGCAACUGGAAGGU against TEX13B the seed-corrected z-score was -3.82. UGGGUAGUUAGACUUGAUC against ZNF160 gave a seed-corrected z-score of -2.52. In the case of UUAAACUUCACGUUGUCCU against RPL38, the seed-corrected z-score is reported as -2.01. UUGGUAGAGAGGUAAAAUG against KRTAP4-4 showed a seed-corrected z-score of 1.06. Sequence UAGAAGAUAGGUGAAGUGA against DNAJC22 has a seed-corrected z-score of 0.192. Work on UGCUGUUAGUUUGUGAUGC against LOC729254 yielded a seed-corrected z-score of 0.247. Work on UCUACAUCAAUCAAAUAUC against DUSP11 yielded a seed-corrected z-score of 1.23. With AAAUGUACUCGAUCCCAUG against CPA5 the seed-corrected z-score was -2.65. Sequence UAGCAGAUAGGUCUCAAUG against MYH11 has a seed-corrected z-score of -0.244. Sequence UGUCAAAUGAAAUUCCUUC against DHX38 has a seed-corrected z-score of -0.779. Work on UGUGUGAGCAUGAAGCGAG against SSNA1 yielded a seed-corrected z-score of 0.0225. UAUUGUGAUAUAGGCACCG against WDR26 showed a seed-corrected z-score of -1.57. UUUCGUUUGAGAAAUGCGC against MED23 showed a seed-corrected z-score of 0.711. Work on UCUUUGUACGCAUCAAGUG against NPY1R yielded a seed-corrected z-score of -0.0164. For UCAUAGUUUAGUUCUCGAG against BBS9, the seed-corrected z-score was 0.745. UAUGCGACAAAGAAUGACU against OR4N3P showed a seed-corrected z-score of 0.242. UCAGGAUCUGUGGAUACUG against COPB2 showed a seed-corrected z-score of -2.55. UAAAGAUUACCUGAGACCG against FBXO36 showed a seed-corrected z-score of 0.489. UUCCAUAAAGAGUUCUGCC against ZNF280C gave a seed-corrected z-score of 0.576. For UCCGAUACCGACAAUAACC against ADAM7, the seed-corrected z-score was 0.224. UAUAGGCAAAGCUAUCUCC against RBM15B gave a seed-corrected z-score of -0.465. Work on UCUUCAAUAAUGUGCAUCC against SEMA4G yielded a seed-corrected z-score of 0.069. UGCUGAAUGAGGUACGUGC against ZNF550 gave a seed-corrected z-score of -0.438. UCCUUCACAAACAUGUCCC against SDK1 showed a seed-corrected z-score of 0.154. For AUAGAUAUGUUCACAAGUG against UNC119B, the seed-corrected z-score was 0.327. UGGUCUUAAAAUUAGAGUG against CALR3 showed a seed-corrected z-score of -2.01. Work on UCUCGUUCGGUAAUCUUCC against PPP2R2C yielded a seed-corrected z-score of -0.613. Work on UUGGUCUGUAGUACUGUUC against SNX27 yielded a seed-corrected z-score of -2.17. With UUAUAACCACUGACUCUCC against MIPEPP3 the seed-corrected z-score was 0.124. Work on UCUUCGAACUGAAUGAGUG against ME2 yielded a seed-corrected z-score of 0.165. For UUGGAAUCAGUCAUGCUCA against SFTPD, the seed-corrected z-score was 0.0218. For AUUUUGAACAUGUUUGCUG against NAPA, the seed-corrected z-score was 0.31. Work on UAACCUCCAUCCGAGGUGG against INHA yielded a seed-corrected z-score of -0.1. In the case of AUACUUGCGAUAAAGGUGC against CSGALNACT1, the seed-corrected z-score is reported as -1.05. For AGCUGUAGCACCAUCAACG against OR7G3, the seed-corrected z-score was -1.26. UAACGAUACAUUUGCUUGG against SGIP1 showed a seed-corrected z-score of 0.118. For ACACGGGCAAUGGAUUUCC against RPL35, the seed-corrected z-score was -0.426. For UCGGUUGUAUAUGUCAUCC against KIAA0100, the seed-corrected z-score was 0.141. Sequence UUUGUGGUUAUUCUUUUAU against CDC42EP2 has a seed-corrected z-score of -0.0752. With UCUUCAGCCGCAUCGAUCU against TNNI2 the seed-corrected z-score was 0.556. Sequence UGUCUUUGUAGGCAGCUGG against CLDN14 has a seed-corrected z-score of -2.18. In the case of UAAUCUUCAUACGCAGUGC against HNRNPR, the seed-corrected z-score is reported as 0.713. Work on UUUCAUGCACCAACGGAUC against ABHD2 yielded a seed-corrected z-score of -2.24. AACUUGGUAGCGGCUUUGG against CDHR1 showed a seed-corrected z-score of -0.12. UAGUUGUCGACGAGCACGC against MUC5AC gave a seed-corrected z-score of -2.79. Work on UACAGAUAAACGAUGAUGC against TMEM104 yielded a seed-corrected z-score of -0.0479. UGUGCUAUAAGAGAUCCAG against TANC2 showed a seed-corrected z-score of -0.454. In the case of UUACGUAUGCACCAUUUGC against SLC35D1, the seed-corrected z-score is reported as 0.196. In the case of UUUAGGUAAAUGAACUCUC against ANGPTL2, the seed-corrected z-score is reported as 0.169.
